SARS 3CLpro inh: SARS-CoV 3CLpro protease inhibition. P0C6X7. 290,000 tested, 0.14% active. AID 1706. recombinant SARS-CoV 3CLpro, quenched FRET peptide cleavage. inhibition, % at 6 µM; in the data active = inhibition above about 12%
PrPC surface inh: reduces human prion protein on the cell surface; P04156; AID 720596; 370,000 tested, 0.43% active; inhibition, % at 13.8 µM; cell surface PrPC, TR-FRET read-out; in the data active = inhibition above about 24%; also: 0% = median of the test wells and 100% = reference compound wells
CCHF vOTU inh-1: CCHFV vOTU protease inhibition; 370,000 tested, 0.55% active; inhibition, % at 11.5 µM; Pep-AMC fluorescence; also: 0% = vehicle wells with enzyme and 100% = no enzyme wells
PrP UTR inh: inhibition of PrP 5' UTR reporter expression; cell-based PrP 5' UTR mRNA reporter, plate reader; inhibition, % (concentration not given with the values); 340,000 tested, 0.35% active; AID 488862; in the data active = inhibition above about 52%; also: 0 = median of the neutral control wells
CCHF vOTU inh-2: CCHFV vOTU protease inhibition, confirmation | shares compounds with CCHF vOTU inh-1 | AID 686976 | Recombinant CCHFV vOTU, Pep-AMC fluorescence | 1,900 tested, 17% active | inhibition, % at 11.5 µM
An asterisk follows results filed as active; . = no result shown. A selection: hits, their analogues and other compounds. The true share with any hit is near 1.3%. Rule as the data show it, unless noted: active = inhibition above about 30%; inactive = the rest.

SMILES	SARS 3CLpro inh	PrPC surface inh	CCHF vOTU inh-1	PrP UTR inh	CCHF vOTU inh-2
COC(=O)[C@]12C[C@H](CC(=O)NCc3cccc(C(F)(F)F)c3)C(=O)N(Cc3ccco3)C1=C[C@H](C(C)C)O[C@@H]2C1CC1	.	4	31*	.	0
CC1(C)Nc2cccc3cccc(c23)N1	.	-5	33*	-1	-104
O=C(Nc1ccccc1N1CCOCC1)c1ccc2nc[nH]c2c1	1	-10	-15	-22	.
COCCNC(=S)Nc1ccc2nsnc2c1	-5	-15	100*	-17	-15
COC(=O)[C@]12C[C@H](CC(=O)NCCC(C)C)C(=O)N(Cc3ccc(Cl)cc3Cl)C1=C[C@H](C(C)(C)C)O[C@@H]2C	.	-5	31*	.	6
O=C(Nc1ccc(S(=O)(=O)N2CCOCC2)cc1)C1COc2ccccc2O1 (stereo unspecified)	3	2	-19	-20	.
COC(CNC(=O)c1ccc(CS(=O)(=O)c2c(Cl)cccc2Cl)o1)OC	0	-9	-4	-7	.
Oc1ccccc1N1CCN(C(c2ccccc2)c2ccccc2)CC1	1	1	4	-19	.
Cc1cc(=O)n(-c2ccc(C(=O)O)cc2)[nH]1	3	-3	54*	-11	-20
CN(C(=O)COc1ccc2c(-c3ccccc3)cc(=O)oc2c1)C1CCS(=O)(=O)C1 (stereo unspecified)	-7	-10	9	-6	.
Cc1cccc2c1[nH]c1nc(N/N=C\c3ccco3)nnc12	0	-16	37*	.	1
CC1=NNC(=O)C1CCC(=O)N/N=C(/C)c1ccc([N+](=O)[O-])cc1 (stereo unspecified)	-1	-9	30*	-4	-17
COc1ccc(NC(=S)Nc2ccc3nc(C)c(C)nc3c2)cc1	-9	-2	-3	-12	.
COc1ccc(/C=C2\SC(=O)N(CCNC(=O)C3=COCCO3)C2=O)cc1	.	5	36*	-110	-6
COC(=O)c1nn(-c2cccc(C)c2)c2nnc(Cc3ccccc3)c(=O)n12	0	1	-1	-9	.
CCCCCCCCC[n+]1cccc2c3ccccc3ccc21	1	.	.	1	.
CCCC(c1nnnn1Cc1ccc(F)cc1)N1CCN(CC)CC1 (stereo unspecified)	1	-7	-6	-8	.
CC1=C(C(=O)N(C(C)C)C(C)C)CC(CC(=O)NC2CC2)C(=O)N1Cc1ccc(C(C)(C)C)cc1 (stereo unspecified)	.	0	27	.	.
Cc1cccc(/C=N\Nc2cn[nH]c(=O)c2Cl)c1	3	-11	27	-7	.
O=C1C=C(N2CCCCC2)c2ccccc2C1=O	.	-14	82*	.	81*
CC(=O)Nc1ccc(S(=O)(=O)Nc2ccc(N3CCOCC3)cc2)cc1	-2	3	3	-3	.
Cc1ccc(C(=O)Nc2ccc(CC(=O)O)cc2)o1	0	-5	2	-21	.
O=[N+]([O-])c1ccc(N/N=C/c2ccc(O)c(O)c2O)c(S(=O)(=O)N2CCOCC2)c1	2	-7	34*	-26	4
CC1CN(Cc2ccccc2)C(=S)N(c2ccccc2)C1=O (stereo unspecified)	.	0	32*	1	-17
C(=N\Nc1ncnc2sc3c(c12)CCC3)/c1ccncc1	-14	8	34*	1	-4
SMILES	SARS 3CLpro inh	PrPC surface inh	CCHF vOTU inh-1	PrP UTR inh	CCHF vOTU inh-2
Cc1cc(NS(C)(=O)=O)c(=O)n(Cc2cccc(C(F)(F)F)c2)c1	.	0	31*	.	-25
CCCCOCCCNC(=O)C[C@H]1C[C@@]2(C(=O)OC)C(=C[C@H](C(C)(C)C)O[C@@H]2C)N(Cc2cccc3ccccc23)C1=O	.	1	35*	.	5
CCCCC(=O)N(C)c1c(C)nc2ccc(C(=O)NCCOc3ccc(OC)cc3)cn12	.	7	-2	.	.
O=S(=O)(Nc1cc(Sc2cccc3cccnc23)c(O)c2ccccc12)c1ccc(F)cc1	5	15	83*	.	-5
CN(C)S(=O)(=O)c1ccc(Cl)c(C(=O)Nc2nc3ccccc3[nH]2)c1	-4	3	5	-25	.
COc1ccc(/C=N/NC(=O)c2ccccc2OCc2ccccc2)c(OC)c1	2	3	0	1	.
O=C(Cc1ccccc1)Nc1cc(Cl)ccc1Sc1ccccc1	-2	7	30*	-9	-13
CN(C1=C(NC(=O)c2ccccc2)C(=O)c2ccccc2C1=O)C1CCS(=O)(=O)C1 (stereo unspecified)	0	-46	89*	-19	78*
O=C(N/N=C/c1ccc(-c2ccc(S(=O)(=O)Nc3ncccn3)cc2)o1)c1cc2ccccc2cc1O	-3	-8	41*	-22	-2
O=C(Oc1ccc2c(c1)OCO2)c1cc2c(s1)CCC2	-3	-9	46*	-33	-9
Cc1ccsc1CN(C)C(=O)CCc1nnc(COc2ccccc2)o1	0	8	17	-45	.
CC(C)(C)c1ccc(/C=N/OCC(=O)NCc2ccc(F)cc2)cc1	8	13	46*	-6	13
Cc1cc2c(cc1C)-n1nnnc1C(N1CCN(c3ncccc3C#N)CC1)C(=O)N2 (stereo unspecified)	.	-2	-11	.	.
CC1(C)CC(=O)C2=C(C1)c1c(ccc3ccccc13)NC2c1cc([N+](=O)[O-])cc([N+](=O)[O-])c1O (stereo unspecified)	4	0	44*	-23	14
Cc1ccc(C2SCC(=O)N2Cc2ccccc2)cc1 (stereo unspecified)	-2	3	11	3	.
COc1cc(-c2ccc(Nc3ccccc3C(=O)O)c(OC)c2)ccc1Nc1ccccc1C(=O)O	4	7	51*	-14	39*
CC1=C(C(=O)N(C(C)C)C(C)C)CC(CC(=O)NCCCCc2ccccc2)C(=O)N1Cc1ccc(C(C)(C)C)cc1 (stereo unspecified)	.	13	35*	.	16
COc1ccc(S(=O)(=O)Nc2cc(SCC(=O)O)c(O)c3ccccc23)cc1	10	2	102*	-50	39*
CC(=O)Nc1cccc(NC(=O)c2cccc(-c3ccc(O)cc3)c2)c1	5	-7	-5	-65	.
CCOC(=O)c1cc2sc(C)cc2n1CC(=O)NCc1ccc(F)cc1	-1	0	30*	-8	-17
CC1CCN(C(=O)c2ccc3c(c2NCCO)C(=O)c2ccccc2C3=O)CC1	1	-87	24	-31	.
O=C1N[C@@H](c2ccccc2)COC(=O)[C@@H](Cc2ccc(F)cc2)C/C=C\C[C@@H]1CC(=O)N(CCO)Cc1ccccc1	.	-9	10	-8	.
Cc1ccc2c(c1C)-c1c(ccc(C)c1C)C(=O)C2=O	.	2	75*	-44	72*
O=C(NC1CCCCC1)C(c1ccnc2ccccc12)n1c(=O)c(-c2ccco2)nc2ccccc21 (stereo unspecified)	.	8	33*	.	-33
Oc1c(Cl)cc(CN2CCOCC2)c2cccnc12	.	5	5	-7	.
CCc1cc2cc(C)ccc2nc1SCC(=O)NNC(=O)c1ccco1	3	15	4	-20	.
CC(=O)NC1=C(NC2CCS(=O)(=O)C2)C(=O)c2ccccc2C1=O (stereo unspecified)	0	-51	42*	-32	2
COc1ccc(C(=O)COC(=O)CCCn2c(=O)oc3ccccc32)cc1	6	4	2	-9	.

High-throughput results from PubChem.
